# Legend:
# Format in all cases: functional
# Plasmodium falciparum [1] = assay: GSK_TCMDC: Inhibition of Plasmodium falciparum 3D7 in whole red blood cells, using parasite LDH activity as an index of growth. Test compounds present at 2uM
# Plasmodium falciparum [2] = assay: GSK_TCMDC: Inhibition of Plasmodium falciparum Dd2 in whole red blood cells, using parasite LDH activity as an index of growth. Test compounds present at 2uM
# HepG2 = assay: GSK_TCMDC: Percent inhibition of human HepG2 cell line. Test compounds present at 10uM.
Compound,Inhibition (Plasmodium falciparum [1]) [%],Inhibition (Plasmodium falciparum [2]) [%],Inhibition (HepG2) [%]
Cc1cc(N[C@@H](CC(C)C)C(=O)NCc2cccc(F)c2)nc(NCC2CCCCC2)n1.O=C(O)C(F)(F)F,99,70,3
CN(C(=O)C1(c2ccc(Cl)cc2)CC1)C1CCN(CCCCCNC(=O)/C=C/c2ccc(Cl)c(Cl)c2)CC1,88,0,91
CCCCc1ccc(-c2ccc3[nH]c(C)c(Br)c(=O)c3c2)cc1,97,97,0
Cc1c(-c2cccc(C(C)(C)NCCCN3CCCCC3)c2)cnc(N)c1C.Cl,95,2,5
Cc1ccc2nc(Cl)c3cc(C(=O)NCCCN4CCCC4)sc3c2c1,89,40,26
CCN(CC)CCCC(C)Nc1cc(C)nc2cc(Cl)ccc12 (stereo not drawn),100,7,9
CC(=O)Nc1cccc(NC(=O)CSc2ccc(-c3nc4ccccc4[nH]3)cn2)c1,97,73,22
O=C(Nc1cc(=O)[nH]c2nc(-c3ccccc3)nn12)C1CCCCC1,86,89,0
CCc1c(CCNCCc2cccc(CCNCCc3ccc(OC)c(OC)c3CC)c2)ccc(OC)c1OC.Cl,81,67,100
Clc1ccc(-c2nc3cc(-c4ccc5nc(-c6ccc(Cl)cc6)[nH]c5c4)ccc3[nH]2)cc1,100,99,59
O=C(Nc1cccc(-c2cccc(-c3nc4cc(C(F)(F)F)ccc4[nH]3)c2)c1)c1ccc(=O)[nH]n1,100,26,63

# Reference: ChEMBL document CHEMBL1157539, “Thousands of chemical starting points for antimalarial lead identification” (Nature, 2010)
